Screening data as filed in PubChem BioAssay.
The list is not random: actives were taken first. Their share in the collection is about 28%.
Mac1 fbg inh = inhibitors of human CD11b/CD18 binding to fibrinogen; P05107+P11215; K562 CD11b/CD18 adhesion to fibrinogen, ATPlite luminescence; Mn2+ added to activate the integrin; inhibition, % at 10 µM; 93,000 compounds, 0.54% hits;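 active means primary inhibition of 50% or more at 10 µM, then 40% or more on retest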
CYP2C19 activ = cytochrome P450 2C19 (human) activation; activation factor at 5 µM; 96,000 tested, under 10 active; AID 1025; recombinant CYP2C19, luciferin-H EGE luminescence; active compounds read high; 0 = fully inhibited enzyme, 1 = untreated enzyme;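 active means activation factor of at least 2 at 5 µM in the primary screen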
Target sequence (P33261 whole entry, looked up): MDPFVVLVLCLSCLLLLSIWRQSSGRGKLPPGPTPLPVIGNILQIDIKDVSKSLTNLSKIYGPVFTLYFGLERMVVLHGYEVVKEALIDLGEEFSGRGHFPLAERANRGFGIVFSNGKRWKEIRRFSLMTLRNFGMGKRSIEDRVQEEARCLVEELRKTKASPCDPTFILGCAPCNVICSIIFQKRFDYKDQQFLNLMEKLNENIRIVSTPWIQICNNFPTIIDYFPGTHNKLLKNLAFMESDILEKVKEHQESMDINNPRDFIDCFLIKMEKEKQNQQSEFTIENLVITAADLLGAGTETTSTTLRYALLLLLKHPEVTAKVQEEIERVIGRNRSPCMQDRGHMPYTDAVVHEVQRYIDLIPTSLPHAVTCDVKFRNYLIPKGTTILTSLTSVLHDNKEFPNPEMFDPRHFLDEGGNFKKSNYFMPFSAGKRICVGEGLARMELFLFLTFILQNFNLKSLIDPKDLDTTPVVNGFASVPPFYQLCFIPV
CYP2C9 act = activators of human CYP2C9; activation factor at 5 µM; recombinant CYP2C9, luciferin-H conversion, luminescence; active compounds read high; factor 1 = untreated enzyme, 0 = blocked; 96,000 compounds, 1.4% hits;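 active means activation factor of 2 or more for CYP2C9 at a 5 µM dose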
CYP2C19 inhib = human CYP2C19 inhibition; P33261; CYP2C19 Supersomes, luciferin-H EGE luminescence, 30 min; inhibition, % at 5 µM; 96,000 compounds, 21% hits; AID 778;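 active means CYP2C19 inhibition above a set limit at 5 µM in the primary screen, cut at about 50% in these data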
Mac1 fbg enh = CD11b/CD18-fibrinogen binding enhancement; P05107+P11215; K562 CD11b/CD18 adhesion to fibrinogen, ATPlite luminescence; activation, % at 10 µM; 93,000 compounds, 0.07% hits; AID 1499;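 active means 10 µM primary screen giving 50% or more activity, confirmed by 40% or more on retest at that dose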
CYP2C9 inhib = human CYP2C9 inhibition; 96,000 compounds, 20% hits; inhibition, % at 5 µM; CYP2C9 Supersomes, luciferin-H conversion, luminescence; AID 777; P11712;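 active means blocking of liver enzyme CYP2C9 beyond about 50% at 5 µM, limit read from the data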
Each line names hits and unclear results; the compound was inactive in the other large screens.

O=C1NC(c2ccccc2)(C(F)(F)F)SC2=NCCCN12 (configuration not stated)	CYP2C19 inhib 68.4
CC1=C/C(=N\OS(=O)(=O)c2ccccc2)C(C)=CC1=O	Mac1 fbg inh 97
CCCc1ccc(-c2cc(C(=O)N/N=C/c3ccc([N+](=O)[O-])o3)c3ccccc3n2)cc1	CYP2C19 inhib 51.1, CYP2C9 inhib 95.8
CCN(CC)C(=O)CSc1nc2sc3c(c2c(=O)n1-c1ccc(C)cc1)CC(C)(C)SC3	CYP2C19 inhib 51.7, CYP2C9 inhib 95.8
CC(NC(=O)CCCN1C(=O)c2ccccc2C1=O)c1ccc2c(c1)CCCC2 (configuration not stated)	CYP2C19 inhib 83, CYP2C9 inhib 90
COc1ccccc1C(=O)N1CCC(C(=O)c2ccc(F)cc2)CC1	none
Cc1cc2n(n1)C(c1c[nH]c3ccccc13)Nc1ccccc1-2 (configuration not stated)	CYP2C9 inhib 81
O=C(Nc1cccc(S(=O)(=O)N2CCCCC2)c1)c1ccc2c(=O)n3c(nc2c1)CCCCC3	none (no result: CYP2C19 activ, CYP2C9 act, CYP2C19 inhib, CYP2C9 inhib)
COc1ccc(-c2nnc(SCC(=O)c3cccs3)o2)cc1	none
CC(NC(=O)OCc1ccccc1)C(=O)N1CC(O)CC1C(=O)O (configuration not stated)	none
CCOc1ccc2cc(S(=O)(=O)n3ccnc3C)ccc2c1	none
Cc1ccc(/C=c2/sc3nnc(-c4ccccc4Cl)n3c2=O)o1	CYP2C19 inhib 65, CYP2C9 inhib 68
CCOCCC(=O)Nc1cc(Cl)ccc1OC	none
Cc1c(O)ccc(-c2[nH]ncc2-c2nc3ccccc3s2)c1O	CYP2C19 inhib 86.8, CYP2C9 inhib 68.7
Cc1ccc(-c2nc(-c3ccccn3)no2)cc1Cl	Mac1 fbg inh 70.6
Nc1nc(NCc2ccccc2)nc(Nc2cccc(F)c2)c1[N+](=O)[O-]	none (no result: Mac1 fbg inh, CYP2C9 act, Mac1 fbg enh, CYP2C9 inhib)
Cc1cc2nc(NC3=NCN(Cc4ccc5c(c4)OCO5)CN3)nc(C)c2cc1C	none
Cc1cc(C)n2ncc(C(=O)NCc3ccccc3)c2n1	none
Cc1ccccc1-n1c(SCc2c(C)noc2C)nnc1-c1c[nH]c2ccccc12	none
C=CCN(CC=C)S(=O)(=O)c1ccc(NC(=S)NC(=O)/C=C/c2ccccc2)cc1	none (no result: Mac1 fbg inh, Mac1 fbg enh)
COC(=O)c1ccc(CSc2nnc(-c3ccncc3)n2Cc2ccccc2)o1	CYP2C19 inhib 87, CYP2C9 inhib 74
Cc1ccc(NC(=O)Cn2c(=O)oc3cc(S(=O)(=O)N4CCC(C)CC4)ccc32)cc1C	CYP2C9 inhib 67
O=c1c2ccccc2nnn1CSc1ncnc2ccccc12	none (no result: Mac1 fbg inh, Mac1 fbg enh)
Cc1ccc(-c2nc3ccccn3c2NCc2ccc3c(c2)OCO3)cc1	CYP2C19 inhib 80, CYP2C9 inhib 72 (no result: Mac1 fbg inh, Mac1 fbg enh)
O=C(/C=C/c1ccc(Br)o1)NC(c1ccccc1)c1ccccc1	none (no result: CYP2C19 activ, CYP2C9 act, CYP2C19 inhib, CYP2C9 inhib)
CCCCN1C(=O)C(NC(=O)CC(C)C)(C(F)(F)F)C2=C1CC(C)(C)CC2=O (configuration not stated)	none (no result: Mac1 fbg inh, Mac1 fbg enh)
O=C1c2cnc3nc(SCc4cccc(Cl)c4)nn3c2CC2c3ccccc3CCN12 (configuration not stated)	none
O=C(Nc1sc2c(c1C(=O)NC1CCCCC1)CCC2)c1ccco1	none
Cc1ccc(C(=O)NC(C)CCc2ccccc2)cc1[N+](=O)[O-] (configuration not stated)	none (no result: Mac1 fbg inh, Mac1 fbg enh)
CN=C(NC)SC1CC(=O)N(c2ccccc2)C1=O (configuration not stated)	none
COC(=O)COc1ccc(=O)n(-c2ccccc2)n1	CYP2C19 inhib 62.7
Cc1ccc(-n2c(SCc3cn4ccsc4n3)nc3ccccc3c2=O)cc1	none
CC1(C)Cc2c(C#N)c(N)sc(=S)c2CO1	CYP2C9 inhib 68
O=c1[nH]c2ccc(Cl)cc2c(-c2ccccc2)c1SC(=S)N1CCCCC1	CYP2C9 inhib 52.4
COC(=O)C1=C(C(C)=O)C(c2ccc(C(=O)OC)cc2)n2nnnc2N1 (configuration not stated)	CYP2C9 inhib 82.6
O=C(O)CCCC(=O)N1CC(=O)Nc2ccccc21	none
CCC(=O)c1ccc(N2CCN(C(=O)COc3ccc(F)cc3)CC2)c(F)c1	none
O=S(=O)(Nc1ccc2oc(-c3ccccc3)nc2c1)c1ccccc1	CYP2C19 inhib 92.6, CYP2C9 inhib 93.5
Cc1cccc(CN(CC(=O)N/N=C/c2cccs2)S(=O)(=O)c2ccc(Cl)cc2)c1	CYP2C19 inhib 74.4, CYP2C9 inhib 69.9 (no result: Mac1 fbg inh, Mac1 fbg enh)
Cc1ccc(NS(=O)(=O)c2ccc(OCC(=O)NCc3ccco3)cc2)cc1	CYP2C19 inhib 75.0, CYP2C9 inhib 85.4
O=C(CCl)Nc1ccc(Oc2cnc3ccccc3n2)cc1	none
CCOC(=O)N1CCN(C(=O)c2ccc(CN(c3ccccc3)S(C)(=O)=O)cc2)CC1	CYP2C9 inhib 54.4
CCOCCCNC(=O)CC1Oc2ccc(C)cc2NC1=O (configuration not stated)	none
CCOC(=O)c1c(C)[nH]c(C)c1C(=O)CN1C(=O)NC2(CCC(C)CC2)C1=O (configuration not stated)	none
CCCNC(=O)CCC(=O)Nc1ncc(-c2ccc(C)cc2)n1C	none
O=C1CCN(C(=O)Nc2ccccc2Cl)N1	none
CCCCn1c(=O)n(CC(O)c2ccccc2)c(=O)c2c1ncn2C1CCCC1 (configuration not stated)	none
Cc1nnc(SCc2ccc(Cl)cc2)n1CC1CCCO1 (configuration not stated)	none (no result: Mac1 fbg inh, Mac1 fbg enh)
COCCCNC(=O)c1ccc(CS(=O)(=O)c2ccc(OC)cc2)o1	none
O=C(CC1CCCC1)Nc1ccc2c(c1)CCC2	CYP2C19 inhib 65.9 (no result: Mac1 fbg inh, Mac1 fbg enh)
O=C(Nc1ccccc1F)C1CCCN(S(=O)(=O)c2cccc3cccnc23)C1 (configuration not stated)	CYP2C19 inhib 76
CCOC(=O)NC(Nc1cc(C)ccn1)(C(F)(F)F)C(F)(F)F	CYP2C19 inhib 54
CCN(C(=O)CN1CCN(c2ccc(OC)cc2)CC1)c1c(N)n(Cc2ccccc2)c(=O)[nH]c1=O	none
Cc1cccc2cc(C(c3nnnn3CC3CCCO3)N3CCCc4ccccc43)c(=O)[nH]c12 (configuration not stated)	CYP2C9 inhib 56
COc1ccc(-c2cc(OC)c3c(C)oc(C)c3c(=O)c2)cc1OC	CYP2C19 inhib 85, CYP2C9 inhib 99
CC(C)NC(=O)c1cnc(N2CCN(c3ccccn3)CC2)c2ccccc12	none
CN(C)c1ccc(-c2nnn(CC(=O)Nc3ccccc3N3CCOCC3)n2)cc1	CYP2C9 inhib 90
CN(C)S(=O)(=O)c1ccc(Cl)c(NC(=O)COC(=O)CCSc2ccccc2)c1	none (no result: CYP2C19 activ, CYP2C9 act, CYP2C19 inhib, CYP2C9 inhib)
CCOC(=O)c1c(C(F)(F)F)nc2ncccn12	none
COc1ccc(OC)c(NS(=O)(=O)c2ccc(N3CCCC3=O)cc2)c1	CYP2C19 inhib 95
CCOc1ccc(N(CC(=O)O)S(=O)(=O)c2cccnc2)cc1	none
COc1cccc(OC)c1C(=O)n1nc(C)cc1C	none
CSc1ccc(CNc2ccccn2)cc1	CYP2C19 inhib 63
COC(=O)CNC(=O)CN1C(=O)N(c2cccc(Cl)c2)C(N(O)C(=O)Nc2cccc(Cl)c2)C1(C)C (configuration not stated)	none
COc1ccc(S(=O)(=O)Cc2ccc(C(=O)N3CCN(c4ccc(Cl)cc4)CC3)o2)cc1	CYP2C9 inhib 82.4
